{
  "source": "PubChem BioAssay (NCATS)",
  "note": "Active and inactive are the calls of the source. Unless noted, calls follow the shape of the dose curve; as a rule, active = well fitted curve in the direction sought with a large enough effect (not every such curve was filed as active); inconclusive = small, poorly fitted or top-dose-only effect, or effect the other way, or another doubt; inactive = no such curve, though single readings can be large or run the other way.",
  "data": [
    {"molecular_target": "Pyruvate kinase PKM (Homo sapiens) (UniProt P14618)", "sequence (P14618 whole entry, looked up)": "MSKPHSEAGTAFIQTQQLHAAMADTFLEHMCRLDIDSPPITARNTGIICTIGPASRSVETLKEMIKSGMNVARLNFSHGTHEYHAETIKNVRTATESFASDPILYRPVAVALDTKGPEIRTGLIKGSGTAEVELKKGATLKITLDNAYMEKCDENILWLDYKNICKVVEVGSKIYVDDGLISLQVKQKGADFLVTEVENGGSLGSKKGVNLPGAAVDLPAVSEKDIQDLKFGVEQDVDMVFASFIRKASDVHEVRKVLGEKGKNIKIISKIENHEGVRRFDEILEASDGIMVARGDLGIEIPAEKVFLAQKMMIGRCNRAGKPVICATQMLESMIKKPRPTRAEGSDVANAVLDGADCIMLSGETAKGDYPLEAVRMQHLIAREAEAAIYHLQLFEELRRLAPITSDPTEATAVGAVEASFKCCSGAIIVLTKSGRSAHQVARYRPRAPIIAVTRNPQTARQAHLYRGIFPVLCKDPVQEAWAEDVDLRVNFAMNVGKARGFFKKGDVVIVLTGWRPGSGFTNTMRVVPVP", "assay": "qHTS Assay for Activators of Human Muscle Pyruvate Kinase (AID 954);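 also: 0% = uninhibited enzyme and -100% = no enzyme or full thiadiazolimine inhibition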", "settings": "purified human muscle pyruvate kinase, luciferase-coupled luminescence, 1 h; series mostly up to 57.5 µM; activity change, negative = inhibition: at the top concentration", "procedure,_shortened": "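Human PKM2 activity is measured as ATP generation, detected by luciferase-coupled luminescence. The enzyme (0.1 nM) acts on 0.5 mM PEP and 0.1 mM ADP for 1 h at ambient temperature; data are normalized to uninhibited and full-inhibition wells.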", "values": [
      {"compound": "CN(C)CCC=C1c2ccccc2C=Cc2ccccc21", "activity change, negative = inhibition": "-19.3% (inactive)"},
      {"compound": "CN(C)c1nc(N(C)C)nc(N(C)C)n1", "activity change, negative = inhibition": "-10.6% (inactive)"},
      {"compound": "Cc1cc(C(C)(C)C)c(O)c(C)c1CC1=NCCN1", "activity change, negative = inhibition": "3.37% (inactive)"},
      {"compound": "CN1CCN(CCCN2c3ccccc3Sc3ccc(Cl)cc32)CC1", "activity change, negative = inhibition": "-3% (inactive)"},
      {"compound": "CN(C)CCCN1c2ccccc2CCc2ccc(Cl)cc21", "activity change, negative = inhibition": "-17.1% (inactive)"},
      {"compound": "NCCCCCC(=O)O", "activity change, negative = inhibition": "-9.44% (inactive)"},
      {"compound": "Cn1cnc2c1c(=O)[nH]c(=O)n2C", "activity change, negative = inhibition": "0.584% (inactive)"},
      {"compound": "O=C(C1CCCCC1)N1CC(=O)N2CCc3ccccc3C2C1", "note": "(centres undefined)", "activity change, negative = inhibition": "10.4% (inactive)"},
      {"compound": "O=C(CCCN1CCC(O)(c2ccc(Cl)cc2)CC1)c1ccc(F)cc1", "activity change, negative = inhibition": "-6.75% (inactive)"},
      {"compound": "CC(C)Cc1ccc(C(C)C(=O)O)cc1", "note": "(centres undefined)", "activity change, negative = inhibition": "-19.9% (inactive)"},
      {"compound": "Cc1cnc(C(=O)NCCc2ccc(S(=O)(=O)NC(=O)NC3CCCCC3)cc2)cn1", "activity change, negative = inhibition": "-15.6% (inactive)"},
      {"compound": "Cn1ccc2cc3c(cc21)CCN3C(=O)Nc1cccnc1", "activity change, negative = inhibition": "-104% (inactive)"},
      {"compound": "Cc1ccccc1N1C(=O)c2cc(S(N)(=O)=O)c(Cl)cc2NC1C", "note": "(centres undefined)", "activity change, negative = inhibition": "-14.6% (inactive)"},
      {"compound": "COC(=O)Nc1nc2ccc(C(=O)c3cccs3)cc2[nH]1", "activity change, negative = inhibition": "-18.5% (inactive)"},
      {"compound": "Clc1ccccc1C(c1ccccc1)(c1ccccc1)n1ccnc1", "activity change, negative = inhibition": "-7.06% (inactive)"},
      {"compound": "CN1CCN(C2=Nc3cc(Cl)ccc3Nc3ccccc32)CC1", "activity change, negative = inhibition": "-5.88% (inactive)"},
      {"compound": "NC12CC3CC(CC(C3)C1)C2", "activity change, negative = inhibition": "-4.61% (inactive)"},
      {"compound": "Nc1nc2c(ncn2COC(CO)CO)c(=O)[nH]1", "activity change, negative = inhibition": "-27.8% (inactive)"},
      {"compound": "NC(=O)OCC(COC(N)=O)c1ccccc1", "activity change, negative = inhibition": "-32.4% (inactive)"},
      {"compound": "NCCc1cnc[nH]1", "activity change, negative = inhibition": "-3.59% (inactive)"},
      {"compound": "O=C(Nc1ccc([N+](=O)[O-])cc1Cl)c1cc(Cl)ccc1O", "activity change, negative = inhibition": "-81.5% (inactive)"},
      {"compound": "Fc1ccc([C@@H]2CCNC[C@H]2COc2ccc3c(c2)OCO3)cc1", "activity change, negative = inhibition": "-20.6% (inactive)"},
      {"compound": "CCOC(=O)Nc1ccc(NCc2ccc(F)cc2)nc1N", "activity change, negative = inhibition": "3.9% (inactive)"},
      {"compound": "O=C(c1ccc(F)cc1)C1CCN(CCn2c(=O)[nH]c3ccccc3c2=O)CC1", "activity change, negative = inhibition": "0.186% (inactive)"},
      {"compound": "O=C1N(c2ccccc2)c2ccccc2C1(Cc1ccncc1)Cc1ccncc1", "activity change, negative = inhibition": "-9.63% (inactive)"},
      {"compound": "CN1CCC(=C2c3ccccc3CC(=O)c3sccc32)CC1", "activity change, negative = inhibition": "-15.3% (inactive)"},
      {"compound": "CS(=O)(=O)Nc1ccc([N+](=O)[O-])cc1Oc1ccccc1", "activity change, negative = inhibition": "-23.8% (inactive)"},
      {"compound": "CN1CCC(=C2c3ccccc3C=Cc3ccccc32)CC1", "activity change, negative = inhibition": "-8.21% (inactive)"},
      {"compound": "CCOC(=O)c1ncn2c1CN(C)C(=O)c1cc(F)ccc1-2", "activity change, negative = inhibition": "7.5% (inactive)"},
      {"compound": "CN(C)CCOC(c1ccccc1)c1ccccc1", "activity change, negative = inhibition": "-16.8% (inactive)"},
      {"compound": "O=c1c(O)c(-c2ccc(O)c(O)c2)oc2cc(O)cc(O)c12", "activity change, negative = inhibition": "-14.9% (inactive)"},
      {"compound": "O=C1c2c(O)ccc(O)c2C(=O)c2c(NCCNCCO)ccc(NCCNCCO)c21", "activity change, negative = inhibition": "-34.3% (inactive)"},
      {"compound": "CC[N+](CC)(CC)CCOc1cccc(OCC[N+](CC)(CC)CC)c1OCC[N+](CC)(CC)CC", "activity change, negative = inhibition": "-28.9% (inactive)"},
      {"compound": "CCOC(=O)C(C)(C)Oc1ccc(Cl)cc1", "activity change, negative = inhibition": "-3.38% (inactive)"},
      {"compound": "C[C@](N)(Cc1ccc(O)c(O)c1)C(=O)O", "activity change, negative = inhibition": "0.871% (inactive)"},
      {"compound": "OCCN(CCO)c1nc(N2CCCCC2)c2nc(N(CCO)CCO)nc(N3CCCCC3)c2n1", "activity change, negative = inhibition": "-7.59% (inactive)"}
    ]},
    {"molecular_target": "Pyruvate kinase (Leishmania mexicana) (UniProt Q27686)", "sequence (Q27686 2-499 E452W)": "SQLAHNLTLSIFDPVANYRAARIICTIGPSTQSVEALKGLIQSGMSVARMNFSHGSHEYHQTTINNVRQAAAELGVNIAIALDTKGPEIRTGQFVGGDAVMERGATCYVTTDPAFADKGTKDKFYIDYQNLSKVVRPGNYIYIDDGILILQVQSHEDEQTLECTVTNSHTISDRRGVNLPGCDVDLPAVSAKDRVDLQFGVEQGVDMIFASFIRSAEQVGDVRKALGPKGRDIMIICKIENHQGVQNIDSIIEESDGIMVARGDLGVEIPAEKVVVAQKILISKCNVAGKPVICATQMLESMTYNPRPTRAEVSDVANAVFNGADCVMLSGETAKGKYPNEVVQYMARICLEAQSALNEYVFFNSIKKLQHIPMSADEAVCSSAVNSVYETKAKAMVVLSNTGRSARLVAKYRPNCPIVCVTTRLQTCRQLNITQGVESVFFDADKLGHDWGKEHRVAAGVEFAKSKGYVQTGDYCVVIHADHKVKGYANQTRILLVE", "assay": "qHTS Validation Assay for Activators of Leishmania Mexicana Pyruvate Kinase (AID 959; active = well fitted activation curve with a large enough effect)", "settings": "purified L. mexicana pyruvate kinase, enzyme activity; series mostly up to 57.5 µM; activity change, positive = activation: at the top concentration", "procedure,_shortened": "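Pyruvate kinase activity of E451W LmPYK (0.2 nM) was followed as ATP output after 1 h at room temperature with 0.5 mM PEP and 0.1 mM ADP, detected by PKLight luminescence.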", "values": [
      {"compound": "Cn1ccc2cc3c(cc21)CCN3C(=O)Nc1cccnc1", "activity change, positive = activation": "-90.9% (inactive)"},
      {"compound": "O=C(Nc1ccc([N+](=O)[O-])cc1Cl)c1cc(Cl)ccc1O", "activity change, positive = activation": "-71.8% (inactive)"},
      {"compound": "O=C1c2c(O)ccc(O)c2C(=O)c2c(NCCNCCO)ccc(NCCNCCO)c21", "activity change, positive = activation": "-36% (inactive)"}
    ]}
  ]
}
